Screens: PubChem, National Center for Advancing Translational Sciences (NCATS)
TGFb inhibitor: blocks TGF-b signaling; HepG2 CAGA-GFP TGF-b/SMAD3 reporter, GFP fluorescence, 18 h; TGF-beta stimulated, 500 pg/mL final; Potency, µM (doses to about 46.1 µM), hits mostly inhibitors; 410,000 compounds, 1.2% hits; AID 588855; further: nearly all actives have a fitted effect of over 65% in size
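HEPG2 CAGA-GFP, 1000 cells/well; 2 h settle, 37 C; cpd via pin tool; TGF-b 500 pg/mL final; 18 h, 37 C; GFP imaging ex488/em500-530; %Activity normalised to -TGF-b and +DMSO controls; CRC fit, curve class.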
ATXN2 expr inh: reduces ATXN2 reporter expression in HEK-293 cells; HEK-293 ATXN2-luciferase reporter, luminescence, 24 h; Potency, µM (titrated, usually from 57 µM), most hits filed as inhibitors; 360,000 compounds, 0.72% hits; further: nearly all actives have a fitted effect of over 55% in size
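qHTS (up to 57 uM final) was run with 24 h compound exposure of reporter cells at 37 °C. Each well was multiplexed: SteadyGlo luminescence measured ATXN2-luciferase expression after a fluorogenic Gly-Phe-AFC viability readout (25 uM final).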
S2 tox: viability counter-screen for ATXN expression inhibitors; 400,000 compounds, 0.49% hits; S2 cells (HEK-293 line with an ATXN2-luciferase reporter) viability, CellTiter-Fluor protease fluorescence, 24 h; Potency, µM (titrated, usually from 56.7 µM), actives largely listed as cytotoxic; further: nearly all actives have a fitted effect of over 40% in size
TDP1 cell noCPT: qHTS for Inhibitors of human tyrosyl-DNA phosphodiesterase 1 (TDP1): qHTS in cells in absence of CPT; DT40 Tdp1-/- hTDP1 cells, no CPT, ATP luminescence, 48 h; 420,000 compounds, 15% hits; Potency, µM (series often up to 46.2 µM), usual class: inhibitors; further: nearly all actives have a fitted effect of over 55% in size
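Camptothecin absent (DMSO only). Human TDP1-complemented DT40 knockout cells, 400 cells/well, 37 °C for minimum 48 hr; ATP measured via CellTiter-Glo, 30 min dark incubation, luminescence.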
HepG2 tox: HepG2 cytotoxicity, counter-screen for TGF-b inhibitors; HepG2 CAGA-GFP viability, ATP luminescence, 18 h; Potency, µM (highest dose often 46.1 µM), hits mostly cytotoxic; 410,000 compounds, 0.76% hits; AID 588856
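CellTiter-Glo luminescence gave cytotoxicity after 18 hours at 37 degrees C. The cells were HepG2 CAGA-GFP in 1% FBS DMEM, stimulated with 500 pg/mL TGF-beta after compound addition. %Activity was normalised to no-cell wells (complete cell-killing) and DMSO (no toxicity), and curves were fitted and classified.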
DT40 TDP1 CPT: DT40-hTDP1 cell growth loss with CPT; chicken DT40 Tdp1-/-;hTDP1 cells + 20 nM CPT, ATP luminescence, 48 h; Potency, µM (titrated, usually from 46.2 µM), actives largely listed as inhibitors; 420,000 compounds, 12% hits; further: nearly all actives have a fitted effect of over 55% in size
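Cell growth measured by CellTiter-Glo luminescence after a minimum 48 h, 37 C compound exposure with 20 nM CPT in Tdp1-knockout DT40 cells stably expressing hTDP1, seeded 400/well; qHTS titration format.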
Hits are given with their value; – = inactive; ? = inconclusive; · = no result shown; + = active, no number; [ ] = remark or other dose. Shown are actives, neighbours in structure and some others; about 17% of the full set was active somewhere. The call rests on the fitted dose curve; in most records, active means well fitted curve in the direction sought with a large enough effect; inconclusive means small, poorly fitted or top-dose-only effect, or another doubt; inactive means no such curve, though single readings can be large; an effect the other way counts as inactive or inconclusive.

SMILES | TGFb inhibitor | ATXN2 expr inh | S2 tox | TDP1 cell noCPT | HepG2 tox | DT40 TDP1 CPT
Cc1ccc2nc(N3CCN(c4ccc(F)cc4)CC3)c3nnnn3c2c1 | – | · | · | 14.6µM | – | 7.31µM
Cc1[nH]n(-c2ccccc2)c(=O)c1C=Nc1ccc(S(=O)(=O)Nc2nccs2)cc1 | – | – | – | – | – | ?
CCOc1cc(/C=C(\C#N)C(=O)Nc2cccc(C(=O)O)c2)ccc1OCc1ccc(Br)cc1 | – | – | – | 29µM | – | ?
CCC(=O)Nc1ccccc1-c1nc2ccccc2n(CC(=O)c2ccc(C)cc2)c1=O | – | · | · | – | – | –
COc1ccc2c(Cl)c(C(=O)NCCCn3ccnc3)sc2c1Cl | – | – | – | ? | – | ?
CCN(CC)CCCN(C(=O)c1ccco1)c1nc(-c2ccc(Cl)cc2)cs1 | ? | – | – | ? | – | ?
CN(C(=O)COc1ccc(Oc2ccccc2)cc1)C1CCS(=O)(=O)C1 (stereo not given) | – | – | – | – | – | –
CNC(=O)[C@@H]1C[C@H](Sc2nc3ccccc3[nH]2)CN1Cc1cccc(C(F)(F)F)c1 | · | · | – | – | · | –
CSc1ncc(C(=O)NCc2ccc(F)cc2)c(-c2ccccc2)n1 | – | – | – | + | – | –
COc1ccc(-c2nn(-c3ccccc3)cc2/C=C/C(=O)N(C)CC(=O)Nc2cccc(F)c2)cc1OC | ? | – | – | ? | – | ?
Cc1ccc(CNC(=O)CN(c2ccc(C(C)C)cc2)S(=O)(=O)c2c(C)n[nH]c2C)cc1 | 11.2µM | ? | · | ? | – | ?
CCOC(=O)N1CCN(c2c(NCc3ccccc3Cl)c(=O)c2=O)CC1 | – | · | – | 29µM | – | 18µM
COc1ccccc1-c1cnc(C(O)c2cccc(CN3CCCCC3)c2)[nH]1 (stereo not given) | – | – | – | – | – | –
O=C(NC(=S)NNC(=O)c1ccccc1O)c1cccnc1 | – | · | ? | 21µM | – | ?
COc1ccc(-c2nnc(N3CCC(C)CC3)c3ccccc23)cc1 | – | – | – | 16µM | – | ?
Cc1csc(NC(=O)CCc2c(C)nc3cc(-c4ccc(Cl)cc4)nn3c2C)n1 | ? | ? | – | 13µM | – | 18µM
CC(NC(=O)c1noc2c1CCCC2)c1ccccc1 (stereo not given) | – | – | – | ? | – | –
COCCN(CC(=O)NC1CCCCC1)C(=O)/C=C/C(=O)c1ccc(OC)cc1O | ? | ? | · | 2.3µM | 13µM | 2.1µM
Cn1cccc1C(=O)NC(=O)COC(=O)c1ccc(S(C)(=O)=O)c([N+](=O)[O-])c1 | ? | ? | ? | 4.5µM | – | 4µM
COC(=O)C[C@@H]1OC[C@H](CO)N1S(=O)(=O)c1ccc(C)cc1 | · | · | · | – | · | –
OC(c1cc(C(F)(F)F)nc2c(Cl)cc(Cl)cc12)C1CCCCN1 (stereo not given) | ? | ? | ? | ? | – | 18.4µM
Cc1ccc(NC(=O)c2oc3ccc(S(=O)(=O)N4CCCCC4)cc3c2C)cc1C | – | – | – | – | – | ?
COc1ccc(NC(=O)/C(C#N)=C/c2ccc(OCc3cc(=O)n4nc(C)sc4n3)cc2)cc1 | – | – | – | – | – | –
CC(C)(C)C1CCc2c(sc(NC(=O)c3cccc(Cl)c3)c2C(=O)NCc2ccco2)C1 (stereo not given) | – | – | – | – | – | –
Cn1c(SCCN2CCOCC2)nc2sc3c(c2c1=O)CCCC3 | – | – | – | – | – | –
SMILES | TGFb inhibitor | ATXN2 expr inh | S2 tox | TDP1 cell noCPT | HepG2 tox | DT40 TDP1 CPT
COc1ccc2nnc(-c3ccccc3)n2n1 | – | – | – | – | – | –
Cc1ccc2nc(NC(=O)CSc3nc4c(c(=O)n3C)SC(C)C4)sc2c1 (stereo not given) | – | ? | – | 21µM | – | 21µM
CCn1c2ccccc2c2cc(CN3CCN(Cc4ccc(Cl)cc4)CC3)ccc21 | – | · | · | ? | – | 15µM
C[C@@H]1CN([C@@H](C)CO)C(=O)c2cc(NS(C)(=O)=O)ccc2O[C@@H]1CN(C)S(=O)(=O)c1ccccc1 | – | – | – | – | – | –
Nc1nc2nonc2nc1N | – | – | – | – | – | –
CC(C)CN(CC(C)C)CC(O)COc1ccc([N+](=O)[O-])cc1 (stereo not given) | – | – | – | 18µM | – | ?
CC(=O)Nc1ccc(OS(=O)(=O)c2ccc([N+](=O)[O-])cc2)cc1 | ? | – | ? | 16µM | – | 18µM
O=C(O)C1CCCN(S(=O)(=O)c2ccc(Br)s2)C1 (stereo not given) | – | – | – | – | – | –
COc1nc(=O)n(C2C=CC(=O)O2)cc1F (stereo not given) | ? | · | ? | 2.3µM | – | 2.3µM
COc1ccc(NC(=O)c2ccccc2OCc2ccc(F)cc2)c(OC)c1 | – | – | – | ? | – | ?
C=C1C=C(C(F)F)n2ncc(C(=O)NCc3ccc(Cl)cc3)c2N1 | – | · | · | – | – | –
Cc1ccc(NC(=S)NNC(=O)c2cccc([N+](=O)[O-])c2)cc1Cl | ? | · | – | – | – | –
Cc1ccccc1Cn1c2ccccc2c2cnn(CC(=O)NCCc3ccc(Cl)cc3)c(=O)c21 | – | – | – | 18.4µM | – | ?
CCCCOc1ccc(NC(=O)C2OC3OC(C)(C)OC3C3OC(C)(C)OC23)cc1 (stereo not given) | – | –[11.3 µM] | – | – | – | –
O=[N+]([O-])c1cc(Cl)ccc1N1CCCC1 | – | – | – | – | – | –
COc1cccc(-c2cnc3c(NC=O)cc(-c4ccc(N(C)C)cc4)cn23)c1 | ? | – | · | 8.2µM | – | 15µM
CC(C)c1ccc(NC(=O)CCn2c(=O)c3cccn3c3ccccc32)cc1 | – | · | · | 15µM | – | 21µM
Cc1cc([N+](=O)[O-])ccc1NC(=O)c1cccc(NC(=O)C(C)C)c1 | – | · | ? | 23.1µM | – | ?
CCNC(=O)C1(C)CCN(C(=O)c2ccc(-c3ccccc3)cc2)C1 (stereo not given) | – | – | – | ? | – | 16.4µM
COc1ccc(-c2cc(C(=O)N3CCN(c4ccccc4)CC3)c3ccccc3n2)cc1OC | – | – | – | 16.4µM | – | ?
COCCN1C[C@@H](CO)O[C@@H](n2cnc3c(N4CCN(CCO)CC4)ncnc32)C1 | – | – | – | – | – | –
COc1ccc(CNC(=S)Nc2ccc3nc(N4CCOCC4)cc(C)c3c2)cc1 | – | – | – | ? | – | 21µM
CCC(Cc1ccccc1)NC(=O)Cn1ncc2c3ccccc3n(Cc3ccccc3)c2c1=O (stereo not given) | – | – | ? | 16µM | – | 16µM
COc1cccc(C(=O)Nc2sc3c(c2C#N)CCN(C(C)=O)C3)c1 | ? | · | ? | 1.46µM | – | 2.06µM
C[n+]1c(/C=C/c2ccnc3ccccc23)cc(/C=C/c2ccnc3ccccc23)c2ccccc21 | ? | · | · | 2.5µM | – | 5µM
